Composite z-score, composite Z-score and z-score data for 5 compounds are collected here from PubChem BioAssay.

Experiment [1] concerns the target Albumin (Bos taurus) (UniProt P02769). The experiment in a line: compounds binding labelled BSA control protein – biochemical, small-molecule microarray, Alexa647 label, 635/667 nm fluorescence, artefact control for SMM control protein annotation, profiling panel (AID 1118).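 Note: score merges 667 nm emission intensity and signal-to-noise per printed compound spot.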 The note with it: BSA-A647 binding, fluorescence 635 nm, higher = more signal.
Experiment [2] in a line: probe aXIP binding to arrayed compounds – biochemical, NeuroSMM set, 635/667 nm fluorescence, primary screen (AID 1119).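 Note: probe is the protein aXip251-270 applied at 1 µg/mL to compound-printed slides; binding of probe to printed compounds measured as 667 nm fluorescence plus signal to noise.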 The note with it: small-molecule microarray, higher = more signal, called active from +8 up or from −8 down.
A short description of experiment [3]: probe aNOTCH3 binding on compound microarray – biochemical, small-molecule microarray, 635/667 nm fluorescence, primary screen (AID 1120).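 Note: probe is a biotin-tagged antibody raised against NOTCH3 rather than NOTCH3 protein; score merges spot fluorescence near 667 nm with spot signal to noise.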 The note with it: higher = more signal.
Experiment [4] in a line: probe aNOTCH2 binding on compound microarray – biochemical, small-molecule microarray, 635/667 nm fluorescence, primary screen (AID 1121).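 Note: score merges feature fluorescence read at 667 nm with its signal to noise.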 The note with it: higher = more signal.
In experiment [5] the target is Carbonic anhydrase 2 (Homo sapiens) (UniProt P00918). Briefly: compounds binding carbonic anhydrase 2 – biochemical, small-molecule microarray, Alexa647-labelled CAII, profiling panel (AID 1122). Conditions: CAII-A647 binding fluorescence, higher = more signal.
Experiment [6] is described as follows: COS7 lysate on small-molecule microarray, probe aHis, 635 nm (AID 1123).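 Note: z-score combines 667nm fluorescence intensity with signal-to-noise per printed compound spot.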 Conditions: COS7 cell lysate, fluorescence, higher = more signal.
Experiment [7] is described as follows: probe aLAP1 signal on lysate-treated microarray – cell lysate, small-molecule microarray, COS7 lysate, primary screen (AID 1124).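 Note: lysate comes from COS7 cells expressing LAP1 and is applied at 0.3 µg/mL; score merges spot fluorescence near 667 nm with signal-to-noise over triplicate slides.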 Conditions: probe aLAP1, fluorescence, higher = more signal.
Experiment [8] deals with Sam68 (KHDRBS1). The experiment in a line: compounds binding KHDRBS1 protein – biochemical, small-molecule microarray, 635 nm fluorescence, primary screen (AID 1125).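 Note: score merges 667 nm channel intensity with signal to noise over triplicate slides.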 Conditions: higher = more signal.
Experiment [9] relates to Chordin-like protein 2 (CHRDL2). Briefly: compounds binding chordin-like 2 – biochemical, small-molecule microarray, 635 nm fluorescence, primary screen (AID 1126).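 Note: printed compound slides probed with Chrdl2 protein at 4 µg/mL for 1 h at 4 C; score merges 667 nm emission intensity with signal to noise over three replicate slides.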 The note with it: fluorescence 635 nm, higher = more signal.
Experiment [10] deals with Concanavalin-A (Canavalia ensiformis) (UniProt P02866). Briefly: compounds binding concanavalin A lectin – biochemical, small-molecule microarray, Alexa647 label, 635 nm, artefact control for SMM control protein annotation, primary screen (AID 1127).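 Note: z combines 667 nm emission intensity with signal-to-noise across three replicate slides.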 Conditions: ConA-A647 binding fluorescence, higher = more signal.
A short description of experiment [11]: compounds binding Alexa647 anti-His antibody – biochemical, small-molecule microarray, 635 nm fluorescence, artefact control for SMM control protein annotation, primary screen (AID 1128).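 Note: score merges feature fluorescence with signal-to-noise for each printed compound spot.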 The note with it: higher = more signal.
For experiment [12], the system named is Human papillomavirus type 1a E7 protein (residues 1-88). The experiment in a line: HPV1a E7 small-molecule binders, primary screen, biochemical, small-molecule microarray, residues 1-88, 635 nm (AID 1129). The note with it: small-molecule microarray binding, fluorescence 635 nm; higher = more signal.
In experiment [13] the target is Focal adhesion kinase 1 (Homo sapiens) (UniProt Q05397). The experiment in a line: PTK2 protein binding on printed compound slides – biochemical, small-molecule microarray, 635/667 nm fluorescence, BSA, DTT, primary screen (AID 1130).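 Note: composite of spot emission at 667 nm and signal to noise over triplicate slides.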 The note with it: 635 nm fluorescence, higher = more signal.
Experiment [14] concerns Fibrinogen (Alexa647-labelled). The experiment in a line: Alexa647-fibrinogen binding to printed small molecules – biochemical, small-molecule microarray, 635/667 nm fluorescence, artefact control for SMM control-protein annotation, profiling panel (AID 1131).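 Note: z-score merges 667 nm fluorescence with per-spot signal-to-noise over triplicate slides.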 Conditions: fibrinogen-A647 binding fluorescence, higher = more signal.
Experiment [15] has as its target Follistatin (Homo sapiens) (UniProt P19883). The experiment in a line: FST protein binding to printed compounds – biochemical, small-molecule microarray, 635/667 nm fluorescence, primary screen (AID 1132). Conditions: 635 nm fluorescence, higher = more signal.
The target of experiment [16] is Fibroblast growth factor 2 (Homo sapiens) (UniProt P09038). The experiment in a line: basic fibroblast growth factor binding to printed compounds – biochemical, small-molecule microarray, 635/667 nm fluorescence, primary screen (AID 1133). Conditions: FGF2, fluorescence 635/667, higher = more signal.
A short description of experiment [17]: JC-1 mitochondrial potential readout, lung cancer cells – cell-based, A549, JC-1 fluorescence, basal, 24 h, 100 nL, profiling panel (AID 1138).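 Note: A549 lung adenocarcinoma cells under basal conditions with no added stimulus; test concentration not given here.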 The note with it: higher = more signal.
Experiment [18] concerns Lefty1. The experiment in a line: Lefty1 protein binding to printed compounds – biochemical, small-molecule microarray, 635/667 nm fluorescence, primary screen (AID 1139). The note with it: fluorescence 635/667, higher = more signal.
Experiment [19] has as its system wheat germ agglutinin (Triticum aestivum), Alexa647-labelled. Briefly: Alexa647-WGA lectin binding to printed small molecules – biochemical, small-molecule microarray, 635/667 nm fluorescence, artefact control for SMM control-protein annotation, profiling panel (AID 1140).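 Note: score merges 667 nm feature emission with signal to noise over triplicate slides.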 The note with it: WGA-A647 binding, 635 nm fluorescence, higher = more signal.
Experiment [20] addresses Luciferin 4-monooxygenase (Photinus pyralis) (UniProt P08659). The experiment in a line: inhibition of purified Photinus pyralis luciferase – biochemical, luminescence, purified enzyme, 2006 set, primary screen (AID 1141).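 Note: cell-free assay with purified firefly luciferase at 100 ng per well in PBS; test concentration not given here.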 Conditions: purified firefly luciferase, SteadyGlo luminescence, 30 min; higher = more signal, called active from +8 up or from −8 down.

The source made the active and inactive calls.

Sequence of Luciferin 4-monooxygenase (Photinus pyralis) (P08659 whole entry, looked up): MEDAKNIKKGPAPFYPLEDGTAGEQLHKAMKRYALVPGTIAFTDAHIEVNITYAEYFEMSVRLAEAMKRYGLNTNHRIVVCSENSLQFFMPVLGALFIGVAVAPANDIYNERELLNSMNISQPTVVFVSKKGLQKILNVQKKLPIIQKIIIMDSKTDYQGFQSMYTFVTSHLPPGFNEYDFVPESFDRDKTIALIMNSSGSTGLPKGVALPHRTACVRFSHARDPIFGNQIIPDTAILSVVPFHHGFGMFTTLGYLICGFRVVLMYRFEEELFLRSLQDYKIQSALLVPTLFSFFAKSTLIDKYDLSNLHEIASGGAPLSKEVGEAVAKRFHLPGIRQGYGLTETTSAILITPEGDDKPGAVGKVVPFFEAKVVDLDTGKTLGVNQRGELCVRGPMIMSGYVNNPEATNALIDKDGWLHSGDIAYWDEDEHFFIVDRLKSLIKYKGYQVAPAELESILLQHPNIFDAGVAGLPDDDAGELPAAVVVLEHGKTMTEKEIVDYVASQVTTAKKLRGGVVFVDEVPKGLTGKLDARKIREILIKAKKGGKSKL
Sequence of Albumin (Bos taurus) (P02769 whole entry, looked up): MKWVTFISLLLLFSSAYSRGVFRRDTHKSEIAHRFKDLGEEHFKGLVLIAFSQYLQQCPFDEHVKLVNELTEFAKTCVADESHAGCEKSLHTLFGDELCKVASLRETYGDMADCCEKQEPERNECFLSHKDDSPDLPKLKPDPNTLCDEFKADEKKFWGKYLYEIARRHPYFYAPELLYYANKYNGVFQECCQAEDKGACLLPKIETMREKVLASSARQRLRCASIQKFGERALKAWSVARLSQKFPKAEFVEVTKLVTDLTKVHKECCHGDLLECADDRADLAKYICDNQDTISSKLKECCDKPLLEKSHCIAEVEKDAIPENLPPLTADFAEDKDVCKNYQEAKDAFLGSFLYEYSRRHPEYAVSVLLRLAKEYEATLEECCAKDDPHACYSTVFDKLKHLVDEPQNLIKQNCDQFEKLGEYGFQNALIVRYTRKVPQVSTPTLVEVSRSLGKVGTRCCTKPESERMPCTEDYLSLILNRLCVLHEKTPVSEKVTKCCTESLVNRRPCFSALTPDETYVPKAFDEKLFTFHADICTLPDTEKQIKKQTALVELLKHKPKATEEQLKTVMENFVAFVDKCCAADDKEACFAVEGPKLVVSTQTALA
Sequence of Follistatin (Homo sapiens) (P19883 whole entry, looked up): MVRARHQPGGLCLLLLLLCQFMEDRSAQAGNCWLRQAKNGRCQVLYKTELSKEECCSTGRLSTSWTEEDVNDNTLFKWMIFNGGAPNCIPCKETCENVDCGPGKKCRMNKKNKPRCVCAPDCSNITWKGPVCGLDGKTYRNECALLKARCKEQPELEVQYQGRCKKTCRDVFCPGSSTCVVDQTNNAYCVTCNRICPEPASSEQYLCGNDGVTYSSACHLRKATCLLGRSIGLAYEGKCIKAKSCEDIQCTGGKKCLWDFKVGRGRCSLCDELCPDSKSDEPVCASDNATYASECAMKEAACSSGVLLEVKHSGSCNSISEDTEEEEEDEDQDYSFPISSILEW
Sequence of Focal adhesion kinase 1 (Homo sapiens) (Q05397 whole entry, looked up): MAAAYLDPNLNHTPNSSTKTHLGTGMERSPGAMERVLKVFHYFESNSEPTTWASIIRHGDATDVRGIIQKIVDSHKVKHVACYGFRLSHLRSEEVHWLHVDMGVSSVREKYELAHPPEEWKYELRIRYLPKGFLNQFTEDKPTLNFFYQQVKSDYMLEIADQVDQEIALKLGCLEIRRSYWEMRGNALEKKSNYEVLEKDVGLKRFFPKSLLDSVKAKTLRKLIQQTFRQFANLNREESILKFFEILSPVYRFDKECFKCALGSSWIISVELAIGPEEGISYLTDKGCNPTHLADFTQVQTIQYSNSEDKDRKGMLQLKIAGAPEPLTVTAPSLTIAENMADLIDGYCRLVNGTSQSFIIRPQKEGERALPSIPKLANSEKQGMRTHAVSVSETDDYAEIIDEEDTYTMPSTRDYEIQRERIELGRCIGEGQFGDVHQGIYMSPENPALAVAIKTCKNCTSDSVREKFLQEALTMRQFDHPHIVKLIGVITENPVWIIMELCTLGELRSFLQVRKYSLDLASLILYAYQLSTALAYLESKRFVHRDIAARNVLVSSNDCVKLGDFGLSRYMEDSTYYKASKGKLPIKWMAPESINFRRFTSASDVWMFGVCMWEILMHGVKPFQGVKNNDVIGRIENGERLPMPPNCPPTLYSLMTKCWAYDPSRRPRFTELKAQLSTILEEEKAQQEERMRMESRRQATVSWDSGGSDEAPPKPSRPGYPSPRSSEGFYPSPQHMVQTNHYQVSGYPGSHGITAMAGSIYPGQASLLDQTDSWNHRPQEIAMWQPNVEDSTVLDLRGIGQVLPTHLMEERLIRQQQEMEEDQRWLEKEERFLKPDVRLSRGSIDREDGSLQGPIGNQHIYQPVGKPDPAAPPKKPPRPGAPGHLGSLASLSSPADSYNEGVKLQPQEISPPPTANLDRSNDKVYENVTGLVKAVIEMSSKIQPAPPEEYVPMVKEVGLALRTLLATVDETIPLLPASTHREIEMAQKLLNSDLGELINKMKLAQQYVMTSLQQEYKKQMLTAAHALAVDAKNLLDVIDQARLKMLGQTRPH
Sequence of Concanavalin-A (Canavalia ensiformis) (P02866 whole entry, looked up): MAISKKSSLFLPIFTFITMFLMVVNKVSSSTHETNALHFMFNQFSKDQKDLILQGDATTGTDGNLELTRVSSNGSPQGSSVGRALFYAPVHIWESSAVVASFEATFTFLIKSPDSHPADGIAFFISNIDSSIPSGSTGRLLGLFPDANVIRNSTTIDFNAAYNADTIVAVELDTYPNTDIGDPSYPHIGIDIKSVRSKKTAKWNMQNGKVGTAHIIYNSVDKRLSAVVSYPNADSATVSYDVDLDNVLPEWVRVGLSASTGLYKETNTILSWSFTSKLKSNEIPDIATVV
Sequence of Fibroblast growth factor 2 (Homo sapiens) (P09038 whole entry, looked up): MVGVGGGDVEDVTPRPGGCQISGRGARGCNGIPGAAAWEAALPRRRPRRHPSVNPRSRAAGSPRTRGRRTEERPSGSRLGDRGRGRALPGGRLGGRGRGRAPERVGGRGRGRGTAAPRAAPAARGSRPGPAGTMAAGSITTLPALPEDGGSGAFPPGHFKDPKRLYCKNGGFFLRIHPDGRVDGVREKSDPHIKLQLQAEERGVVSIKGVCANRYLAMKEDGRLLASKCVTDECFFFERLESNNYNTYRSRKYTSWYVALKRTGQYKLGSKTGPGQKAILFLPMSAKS

For the compound `CC(C)=C1C(=O)C(c2ccccc2)=C2CN3C(=O)N(CCc4ccccc4)C(=O)[C@]3(C)[C@H]21`, the composite z-score in experiment [1] is 0.826; in [3], 0.0162; in [4], 0.166; in experiment [5], 0.373; in experiment [6] it was 1.23; in experiment [7], -0.414. The composite z-score in [8] was 0.141; in experiment [9] it was -0.686; in experiment [10], 0.809; in experiment [11] it was -0.0854; in [12], 0.871; in [13], 0.701. The composite z-score in experiment [14] was 0.679; in experiment [15], 0.21; in experiment [16], -0.648; in experiment [18], -0.455; in experiment [19], 0.673. Moreover, the composite Z-score in [2] is 0.432 (inactive). The figures for the z-score in experiment [17] and in experiment [20] were 1.77 and 0.0775 (inactive), respectively.
As for `CC(=O)NCCCC[C@@H]1NC(=O)[C@H]2C[C@@H](C(=O)NCCCCCCNC(=O)CS)[C@@H](c3cccc(OCCO)c3)N2C1=O`, the composite z-score in experiment [1] is -0.637; in [3], -0.0647; in [4], -0.108; in experiment [5], 0.592; in [6], 1.84; in [7] it was 0.537. In addition, the composite z-score in experiment [8] was 1.28; in experiment [9] it was 0.487; in [10], 0.447; in experiment [11] it was 3.57; in experiment [12], 0.937; in experiment [13], 0.612. The composite z-score in [14] is -0.256; in [15] it was 1.36; in experiment [16] it was 1.63; in experiment [18], 0.0938; in experiment [19], 0.184. Moreover, in experiment [2], the composite Z-score is 0.381 (inactive). Besides, the z-score was -0.0905 in experiment [17] and -0.399 (inactive) in experiment [20].
With `COc1ccc([Si](C)(C)[C@H]2[C@H](CC(=O)N3Cc4ccccc4C[C@H]3CO)O[C@@]3(C(=O)N(c4ccccc4)c4ccccc43)[C@@H]2C)cc1`, the composite z-score in experiment [1] is 0.622; in [3], 0.204; in experiment [4], -0.126; in experiment [5], 0.306; in experiment [6], 0.994; in experiment [7], 0.374. Also, the composite z-score in experiment [8] was 1.29; in experiment [9] it was 1.22; in experiment [10], 1.09; in experiment [11] it was 1.27; in [12], 1.19; in experiment [13], 0.0758. Moreover, the composite z-score in experiment [14] turned out to be 0.96; in experiment [15], 1.37; in experiment [16], 1.64; in experiment [18], 1.48; in experiment [19], 0.771. Also, the composite Z-score in experiment [2] is 0.319 (inactive). The z-score in [17] was 1.78; in experiment [20], 0.16 (inactive).
As for `COC(=O)C[C@H]1O[C@@]2(C[C@@H]1[Si](C)(C)C)C(=O)N(C)c1ccccc12`, the composite z-score in [1] is 0.18; in experiment [3], 0.0306; in experiment [4], -0.111; in [5], 0.288; in experiment [6], 0.689; in experiment [7], 0.186. The composite z-score in [8] was 0.86; in [9] it was 0.268; in [10] it was 0.332; in experiment [11], 0.324; in [12], 0.643; in experiment [13], -0.203. In addition, the composite z-score in experiment [14] stood at 0.78; in experiment [15], 0.501; in experiment [16] it was 0.0172; in [18], 0.453; in experiment [19], 0.0729. The composite Z-score in [2] is -0.701 (inactive). For the same compound, the z-score in experiment [17] is 1.63; in experiment [20], -1.85 (inactive).
For the compound `CC(C)N1C(=O)c2ccccc2[C@](C)(C(=O)NCC(F)(F)F)[C@@H]1c1ccc(CO)cc1`, the composite z-score is -0.267 in experiment [1]; -0.407 in experiment [3]; 0.0344 in [4]; 0.852 in experiment [5]; 2.55 in experiment [6]; 1.14 in experiment [7]. In addition, the composite z-score in experiment [8] was -0.701; in [9], -0.912; in [10], -1.22; in experiment [11], -0.851; in experiment [12], -0.432; in experiment [13] it was -0.749. The composite z-score was -1.07 in experiment [14]; -1.02 in experiment [15]; -0.337 in [16]; -1.5 in [18]; 0.594 in experiment [19]. The composite Z-score in experiment [2] is -0.415 (inactive). The figures for the z-score in experiment [17] and in experiment [20] were 0.607 and -1.17 (inactive), respectively.
